In experiment [1] the test system is Vero E6 infected with SARS-CoV-2. The experiment is described as follows: morphology score (similarity to uninfected cells); higher = more like uninfected cells. To be noted: 24 h.
Experiment [2] shares this test system. Nature of the experiment: SARS-CoV-2 infection rate relative to infected DMSO; higher = more infection, active = 60 or less. To be noted: 24 h.

As for `O=c1[nH]c2ccccc2c(=O)n1CCCN1CCN(c2ccccc2)CC1` [pelanserin] (10 µM), the morphology score in experiment [1] worked out at 0.0358. Also, the SARS-CoV-2 infection rate in experiment [2] was 104% (inactive).
In the same order, the values of `COc1ccc2c(c1)C=C1Cn3c-2c(C2CCCCC2)c2ccc(cc23)C(=O)NS(=O)(=O)N(C)CCOCCN(C)C1=O` (10 µM) are 0.153 and 97.5% (inactive).
In the same order, the values of `O=C(Nc1cccnc1)c1cc(-c2ccnc(F)c2)ccc1OCc1ccccc1` (10 µM) are -0.0646 and 114% (inactive).
Compound `Cc1ccc(S(=O)(=O)OCC(=O)Nc2ccc(C(=O)O)c(O)c2)cc1` [STAT3-inhibitor-VI] (10 µM) registered a morphology score in experiment [1] of 0.0369. The SARS-CoV-2 infection rate in experiment [2] is 110% (inactive).
With `CNC[C@H](O)[C@@H](O)[C@H](O)[C@H](O)CO` [meglumine] (10 µM), the morphology score in experiment [1] was -0.00131. Also, the SARS-CoV-2 infection rate in experiment [2] is 104% (inactive).
For `Cc1cccc(Oc2nc3c(C)cccn3c(=O)c2/C=C(\C#N)c2nc3ccccc3s2)c1` (10 µM), the morphology score in experiment [1] stood at 0.0471. For the same compound, the SARS-CoV-2 infection rate in experiment [2] is 106% (inactive).
Turning to `CC(C)(N)CC12CC3CC(CC(C3)C1)C2` [somantadine] (10 µM), the morphology score in experiment [1] worked out at 0.178. Moreover, the SARS-CoV-2 infection rate in experiment [2] was 96% (inactive).
For the compound `COc1ccc(-c2oc3c(CC=C(C)C)c(O[C@@H]4O[C@H](CO)[C@@H](O)[C@H](O)[C@H]4O)cc(O)c3c(=O)c2O[C@@H]2O[C@@H](C)[C@H](O)[C@@H](O)[C@H]2O)cc1` [icariin] (10 µM), in experiment [1], the morphology score came out at 0.141. In addition, the SARS-CoV-2 infection rate in experiment [2] was 106% (inactive).
Consider `Oc1cc2c(cc1O)C(c1ccccc1)CNCC2` (stereo not drawn) (10 µM), for which, in experiment [1], the morphology score is -0.34. In addition, in experiment [2], the SARS-CoV-2 infection rate was 116% (inactive).
In experiment [1], `Clc1ccc(C(OCCN2CCCCC2)c2ccccc2)cc1` (stereo not drawn) [cloperastine] (10 µM) had a morphology score of 0.412. Besides, in experiment [2], the SARS-CoV-2 infection rate is 75.5% (inactive).
In the case of `COc1cc2c(cc1Cc1cccc(Cl)c1F)c(=O)c(C(=O)O)cn2[C@H](CO)C(C)C` [elvitegravir] (10 µM), the morphology score in experiment [1] is 0.0588. The SARS-CoV-2 infection rate in experiment [2] is 107% (inactive).
Regarding `O=C(O)C1CN(Cc2ccc(-c3nc4cc(Cc5ccccc5F)ccc4s3)c(F)c2)C1` (10 µM), the morphology score in experiment [1] is -0.0698. Besides, the SARS-CoV-2 infection rate in experiment [2] was 113% (inactive).
`C1CCC2(CC1)CCNCC2` [4,4-pentamethylenepiperidine] (10 µM) had a morphology score in experiment [1] of -0.0731. Moreover, in experiment [2], the SARS-CoV-2 infection rate is 104% (inactive).
In turn, `CC[C@H](C)[C@H](N)C1=N[C@H](C(=O)N[C@@H](CC(C)C)C(=O)N[C@H](CCC(=O)[O-])C(=O)N[C@H](C(=O)N[C@H]2CCCCNC(=O)[C@H](CC(N)=O)NC(=O)[C@@H](CC(=O)[O-])NC(=O)[C@H](Cc3cnc[nH]3)NC(=O)[C@@H](Cc3ccccc3)NC(=O)[C@H]([C@@H](C)CC)NC(=O)[C@@H](CCCN)NC2=O)[C@@H](C)CC)CS1.[Zn+2]` [bacitracin-zinc] (10 µM) returned a morphology score in experiment [1] of -0.0221. Also, the SARS-CoV-2 infection rate in experiment [2] is 108% (inactive).
`CC(=O)O[C@H]1C[C@@H]2CC[C@@H]3[C@H](CC[C@@]4(C)[C@H]3C[C@H](N3CC[N+](C)(C)CC3)[C@@H]4OC(C)=O)[C@@]2(C)C[C@@H]1N1CC[N+](C)(C)CC1` [pipecuronium] (10 µM) yielded a morphology score in experiment [1] of 0.0487. For the same compound, the SARS-CoV-2 infection rate in experiment [2] is 106% (inactive).
As for `COC(=O)c1sccc1S(=O)(=O)Nc1ccc(Nc2ccccc2)cc1OC` (10 µM), in experiment [1], the morphology score came to 0.112. In addition, the SARS-CoV-2 infection rate in experiment [2] is 95% (inactive).
As to `O=C(O)CCC(=O)Nc1ccc(S(=O)(=O)Nc2nccs2)cc1` [succinylsulfathiazole] (10 µM), the morphology score in experiment [1] stood at 0.0689. Also, in experiment [2], the SARS-CoV-2 infection rate is 100% (inactive).
Compound `Cc1cn([C@H]2O[C@@H](CO)[C@H](O)[C@H]2F)c(=O)[nH]c1=O` [clevudine] (10 µM) came in with a morphology score in experiment [1] of -0.0291. The SARS-CoV-2 infection rate in experiment [2] is 107% (inactive).
As to `O=c1[nH]c(CCl)nc2sc3c(c12)CCCC3` (10 µM), in experiment [1], the morphology score stood at 0.193. Further, the SARS-CoV-2 infection rate in experiment [2] is 104% (inactive).
In turn, `COc1cc(C)[nH]c(=O)c1CNC(=O)c1c(C)n([C@H](C)C2CCOCC2)c2ccccc12` (10 µM) had a morphology score in experiment [1] of 0.0908. Moreover, the SARS-CoV-2 infection rate in experiment [2] was 96.5% (inactive).
For `COc1ccc([C@@H]2CC(=O)c3c(O)cc(O[C@@H]4O[C@H](CO[C@@H]5O[C@@H](C)[C@H](O)[C@@H](O)[C@H]5O)[C@@H](O)[C@H](O)[C@H]4O)cc3O2)cc1O` [hesperidin] (10 µM), in experiment [1], the morphology score was -0.132. In experiment [2], the SARS-CoV-2 infection rate is 108% (inactive).
For the compound `CCOc1cc([C@@H](CS(C)(=O)=O)N2C(=O)c3cccc(NC(C)=O)c3C2=O)ccc1OC` [apremilast] (10 µM), the morphology score in experiment [1] was determined as 0.345. Also, in experiment [2], the SARS-CoV-2 infection rate is 89% (inactive).
Consider `COc1cc(N2CCOCC2)ccc1Nc1ncc(Cl)c(Nc2ccccc2NS(C)(=O)=O)n1` (10 µM), for which the morphology score in experiment [1] was -0.034. The SARS-CoV-2 infection rate in experiment [2] was 103% (inactive).
Turning to `O=C(O)CNC(=O)c1nc(Cl)c2ccccc2c1O` (10 µM), in experiment [1], the morphology score was 0.17. Also, the SARS-CoV-2 infection rate in experiment [2] was 102% (inactive).

The values are drawn from the supplement of paper PMC13380429.
